HT1080 IDH1KD tx = kills HT-1080 cells with IDH1 knockdown; AID 686971; 360,000 compounds, 2% hits; Potency, µM (doses to about 46.1 µM), for inactives: top-dose activity, negative = toxicity, usual class: cytotoxic; HT-1080 IDH1 knockdown viability, ATP luminescence, 48 h;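 note: 0% = DMSO wells and -100% = cell-free medium wells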
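In this qHTS, HT-1080 cells depleted of IDH1 are exposed for 48 h at 37 °C to compound titrations. Toxicity is scored from CellTiter-Glo luminescence, with DMSO as full viability and medium alone as none.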
HT1080-NT tox = kills 2HG-producing HT-1080-NT fibrosarcoma cells | HT-1080-NT fibrosarcoma viability, CellTiter-Glo ATP luminescence, 48 h | Potency, µM (top dose mostly 46.1 µM), for the others: at the top dose activity, negative = less viability, usual class: cytotoxic | 360,000 compounds, 1.6% hits | AID 686970;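 note: NT is the 2HG producing partner of a matched IDH1 knockdown line; 0% = DMSO-treated cells and -100% = media-only wells without cells; nearly all actives have a fitted effect of over 55% in size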
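Viability by CellTiter-Glo luminescence after 48 h compound exposure at 37C of HT-1080-NT cells (750/well, RPMI, 5% FBS). % activity scaled between DMSO wells and medium-only wells, then curve-fitted and categorized by curve class.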
ATXN2 expr inh = reduces ATXN2 reporter expression in HEK-293 cells. AID 1745845. 360,000 compounds, 0.72% hits. HEK-293 ATXN2-luciferase reporter, luminescence, 24 h. Potency, µM (series often up to 57 µM), for inactives: at the top dose activity change, negative = inhibition, usual class: inhibitors; note: % is set by controls: 0 for no effect and ±100 for the full control effect; nearly all actives have a fitted effect of over 55% in size
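qHTS (up to 57 uM final) was run with 24 h compound exposure of reporter cells at 37 °C. Each well was multiplexed: SteadyGlo luminescence measured ATXN2-luciferase expression after a fluorogenic Gly-Phe-AFC viability readout (25 uM final).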
ATXN viability = reduces viability in counter-screen for ATXN expression inhibitors; Potency, µM (highest dose often 56.7 µM), hits mostly cytotoxic; 400,000 compounds, 0.49% hits; S2 cells (HEK-293 line with an ATXN2-luciferase reporter) viability, CellTiter-Fluor protease fluorescence, 24 h; AID 651635; note: nearly all actives have a fitted effect of over 40% in size
KB-V1 MDR tox = KB-V1 MDR subline cytotoxicity; KB-V1 MDR cells viability, CellTiter-Glo, 72 h; Potency, µM (doses to about 46.1 µM), hits mostly cytotoxic; 400,000 compounds, 3.4% hits; note: % is set by controls: 0 for no effect and ±100 for the full control effect; nearly all actives have a fitted effect of over 60% in size
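Drug-selected KB-V1 cells, grown in DMEM lacking phenol red with 10% FBS, receive compound titrations; after three days at 37 degrees C, surviving cell ATP is quantified by CellTiter-Glo luminescence and responses normalized and curve-fitted.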
KB-3-1 tox = KB-3-1 parental cell cytotoxicity; Potency, µM (top dose mostly 46.1 µM), most hits filed as cytotoxic; AID 1347075; 400,000 compounds, 1.4% hits; KB-3-1 viability, CellTiter-Glo ATP luminescence, 72 h; note: % is set by controls: 0 for no effect and ±100 for the full control effect; nearly all actives have a fitted effect of over 60% in size
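Parental KB-3-1 adenocarcinoma cells in phenol-red-free DMEM with 10% FBS were pin-treated with compounds at several concentrations, incubated 72 h at 37 °C, and viability read by CellTiter-Glo luminescence; concentration-effect curves were fitted after normalization.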
Numbers without * were called inactive; i = inactive; ? = inconclusive; . = not tested or not shown; ! = repeats disagree; [ ] = another dose, or the depositor's remark. Shown are actives, neighbours in structure and some others; about 6.2% of the full set was active somewhere. Calls come from the whole dose curve; as a rule, active = well fitted curve in the direction sought with a large enough effect; inconclusive = small, poorly fitted or top-dose-only effect, or another doubt; inactive = no such curve, though single readings can be large; an effect the other way counts as inactive or inconclusive. Potency is the fitted concentration of half-maximal effect.

SMILES | HT1080 IDH1KD tx | HT1080-NT tox | ATXN2 expr inh | ATXN viability | KB-V1 MDR tox | KB-3-1 tox
COc1ccc(NC(=O)C2(C)Cc3c(-c4ccccc4)ccnc3O2)cc1OC (stereo not given) | -21% | -1% | -11% | i | ? | i
CCc1c(C(=O)Nc2ncn(Cc3cccc(C)c3)n2)csc1C | -14% | 8% | -12% | ? | i | i
CCCNC(=O)C1CCN(S(=O)(=O)c2ccc(Br)cc2)CC1 | -28% | -9% | -11% | i | 16µM* | i
O=S(=O)(c1ccccc1)c1nc(-c2ccc(F)cc2)oc1NCC1CCCO1 (stereo not given) | 2% | 2% | -4% | ? | 3.7µM* | i
CCOC(=O)C1CCCN(C(=O)Cc2ccc(OC)c(OC)c2)C1 (stereo not given) | -1% | -2% | 4% | i | i | i
C=CC(=O)Nc1cccc(Nc2nc(NC3CCC(N(C)C)CC3)nc3c2ncn3C(C)C)c1 (stereo not given) | . | . | 0.031µM* | . | . | .
CCCN1C(=O)/C(=N\OCC(=O)NC23CC4CC(CC(C4)C2)C3)c2ccccc21 | -1% | -5% | 3% | i | 16µM* | i
COc1cc(OC)c(OC)cc1CNC(=O)c1ccc(S(=O)(=O)N2CC(C)OC(C)C2)cc1 (stereo not given) | 2% | 0% | -5% | i | i | i
Cc1cc(C2=NNC(=NC3CC3)SC2)c(C)n1Cc1ccco1 | 7.3µM* | 7.3µM* | ? | ? | 5.2µM* | 3.3µM*
COc1ccc(CNCC(O)(c2ccc(F)cc2)c2ccc(F)cc2)cc1OC | ? | ? | -26% | i | i | ?
Cc1cccc2nc(-c3ccco3)c(Nc3ccccc3)n12 | 5% | 10% | . | i | ? | ?
C/C(=N\NC(=O)c1ccn(C)n1)c1ccc(NC(=O)C2CCC2)cc1 | -7% | 1% | 3% | i | i | ?
COc1cccc(NC(=O)Cn2c(=O)n(-c3ccccc3)c(=O)c3ccc(C(=O)NCc4ccc5c(c4)OCO5)cc32)c1 | . | . | -24% | i | i | i
COc1ccc(OC)c(NC(=O)CSc2n[nH]c(-c3ccccc3Cl)n2)c1 | . | . | . | . | ? | i
Clc1cccc(CSc2nnc(-c3ccccn3)n2Cc2ccco2)c1 | -19% | -19% | -12% | i | 10µM* | ?
CCc1ccc2nc(N3C(=O)C(O)=C(C(=O)c4ccco4)C3c3cccs3)sc2c1 (stereo not given) | -20% | -4% | 46% | i | 5.8µM* | ?
OC(c1cccnc1)c1ccc2c(c1)CN(Cc1ccc(-c3ccccc3Cl)o1)CCO2 (stereo not given) | . | . | . | i | . | .
COc1cccc(-n2cnc3sc(C)c(C)c3c2=O)c1 | -1% | -1% | 21% | i | 21µM* | i
CCOc1ccc(OCC(=O)Nc2c(C(=O)Nc3ccc(C)cc3)oc3ccccc23)cc1 | . | . | 4% | i | i | i
COCCNC(=O)/C(C#N)=C/c1cc(Br)c(O)c(OC)c1 | 3% | 2% | 3% | ? | i | i
O=[N+]([O-])c1cccc(S(=O)(=O)Nc2ccc(Cc3ccncc3)cc2)c1 | -4% | 9% | . | i | 16µM* | i
COc1ccccc1-c1nc(-c2ccccc2)nc(N2CCN(C)CC2)c1C#N | 21µM* | 16µM* | 9% | i | i | ?
CN1CCN(CC(=O)N2CCn3c4c(c5cc(C6CCCCC6)ccc53)CCCC42)CC1 (stereo not given) | 23µM* | ? | ? | ? | i | ?
C[C@H](CO)N1C[C@H](C)[C@@H](CN(C)C(=O)Nc2ccc(C(F)(F)F)cc2)Oc2c(NC(=O)Nc3ccc(C(F)(F)F)cc3)cccc2C1=O | ? | ? | ? | 16µM* | ? | 16µM*
Cc1cc(C(=O)NCC2CCC3(CCN(Cc4ccc5ccccc5c4)CC3)O2)n(C)n1 (stereo not given) | . | . | . | i | . | .
SMILES | HT1080 IDH1KD tx | HT1080-NT tox | ATXN2 expr inh | ATXN viability | KB-V1 MDR tox | KB-3-1 tox
CC(=O)Nc1ccc(CNc2nc(NC(C)C)nc3cc(-c4ccccc4)sc23)cc1 | ? | ? | 22µM* | ? | 21µM* | ?
O=C(Cn1cc(S(=O)(=O)Cc2cccc(Cl)c2)c2ccccc21)Nc1ccccc1Cl | . | . | . | . | i | ?
CCSc1ncc(Cl)c(C(=O)Nc2sc3c(c2C(=O)NCCOC)CCCC3)n1 | . | . | . | . | i | i
CCc1ccc(/C=C/C(=O)c2ccc(S(=O)(=O)N(C)C)cc2)cc1 | 0% | 8% | 0% | i | 21µM* | i
c1ccc(Cc2nnc3n2CCN(Cc2cnc(-c4ccccc4)s2)CC3)cc1 | . | . | . | i | . | .
O=C1/C(=C\c2cccc([N+](=O)[O-])c2O)SC(=S)N1Cc1ccccc1 | 0% | -17% | ? | ? | i | ?
CN(C)S(=O)(=O)c1ccc2c(c1)C(=Cc1cc3c([nH]1)CCCC3)C(=O)N2 | . | . | 27% | . | . | .
Cn1c(CSc2ccccc2)c(C#N)c2ccccc21 | -26% | -2% | 68% | i | 16µM* | i
CCCC(=O)NC(c1ccc(OC)c(OC)c1)c1cc(Cl)c2cccnc2c1O (stereo not given) | ? | ? | ? | i | 23µM*! | ?
CN(C)c1ccc(/C=C2\NC(=O)NC2=O)cc1 | . | . | . | . | ? | i
CCc1ccc2c(c1)-c1ccccc1S(=O)(=O)N2CC(=O)N1CCCCC1 | . | . | 37% | i | i | i
c1ccc(Cn2c(CNc3nc4ccccc4n3CCN3CCOCC3)nc3ccccc32)cc1 | ? | ? | -5% | i | 8.2µM* | i
CCOc1cc(/C=N\NC(=O)c2ccc(NC(=O)CC)cc2)ccc1OC(=O)c1ccccc1 | 2% | -5% | 20µM* | ? | ? | ?
CCCc1cc(=O)[nH]c(Nc2cc(C)ccc2OC)n1 | . | . | 8% | i | i | i
OC(c1ccccc1)(c1nc(-c2ccc(F)c(Cl)c2)cs1)C(F)(F)F (stereo not given) | 18µM* | ? | -38% | ? | i | i
COc1ccc(-c2c[n+]3c(n2-c2ccc(C)cc2)CCCCC3)cc1 | ? | ? | ? | ? | ? | 1.8µM*
O=C(CN1CCN(CC(=O)Nc2ccccc2F)CC1)Nc1cccc(F)c1 | 22% | 15% | -22% | ? | i | i
